Reference: PubChem BioAssay (Tox21)
Values joined by “and” are separate entries in the source; they are usually repeats but may differ in a detail not shown here. Equal entries are not always repeated. Inconclusive results are not listed. Entries that show only a call come without a potency. Some compounds were tested as several samples or in several runs, with calls that do not always agree. Active and inactive are the calls of the source. Unless noted, calls follow the shape of the dose curve; as a rule, active = well fitted cell-killing curve with a large enough effect in the repeat runs; inconclusive = weak or mixed curves, or effect the other way; inactive = no such curve, though single readings can be large or run the other way.

molecular target: Vitamin D3 receptor (Homo sapiens) (UniProt P11473); experiment: qHTS assay to identify small molecule agonists of the vitamin D receptor (VDR) signaling pathway (AID 743222; calls by dose curve); conditions: HEK293T VDR-UAS-bla, beta-lactamase FRET ratio, 16 h; series mostly up to 63.5 µM
Procedure, shortened: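 VDR-bla cells were plated 4 h at 37C/5% CO2, then exposed to compounds in DMSO for 16 h. After LiveBLAzer B/G FRET substrate addition and 2 h at room temperature, beta-lactamase reporter fluorescence was read.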

Sequence of Vitamin D3 receptor (Homo sapiens) (P11473 whole entry, looked up): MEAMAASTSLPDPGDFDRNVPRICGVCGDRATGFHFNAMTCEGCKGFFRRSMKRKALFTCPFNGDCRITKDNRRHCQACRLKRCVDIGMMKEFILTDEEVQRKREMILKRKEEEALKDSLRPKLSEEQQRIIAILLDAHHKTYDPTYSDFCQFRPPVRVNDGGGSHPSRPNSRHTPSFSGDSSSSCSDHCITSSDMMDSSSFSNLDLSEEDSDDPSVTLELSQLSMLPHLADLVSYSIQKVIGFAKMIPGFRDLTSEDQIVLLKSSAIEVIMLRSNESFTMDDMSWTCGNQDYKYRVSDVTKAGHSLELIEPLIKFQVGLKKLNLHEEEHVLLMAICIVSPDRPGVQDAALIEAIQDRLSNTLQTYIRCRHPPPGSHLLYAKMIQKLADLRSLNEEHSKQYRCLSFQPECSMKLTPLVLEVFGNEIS

| Compound | outcome |
| --- | --- |
| CN(C)c1ccc(C(=O)c2ccc(N(C)C)cc2)cc1 | inactive |
| CCN(N=O)C(N)=O | inactive |
| Cc1c(COC(=O)[C@@H]2[C@H](/C=C(\Cl)C(F)(F)F)C2(C)C)cccc1-c1ccccc1 | inactive |
| CC(C)c1ccc(CO)cc1 | inactive |
| O=[N+]([O-])c1c(Cl)c(Cl)c(Cl)c(Cl)c1Cl | inactive |
| CC(C)C(=O)OCC(C)(C)C(OC(=O)C(C)C)C(C)C (stereo not given) | inactive |
| CCOc1cc(C=O)ccc1O | inactive |
| COc1ccc(C(CN(C)C)C2(O)CCCCC2)cc1 (stereo not given) | inactive |
| CCOP(=S)(OCC)O/N=C(\C#N)c1ccccc1 | inactive |
| COC(=O)c1sccc1S(=O)(=O)NC(=O)Nc1nc(C)nc(OC)n1 | inactive |
| NNC(=S)NN | inactive |
| NCc1cccnc1 | inactive |
| NC(=S)Nc1ccccc1 | inactive |
| O=P(Oc1ccccc1)(Oc1ccccc1)Oc1ccccc1 | inactive |
| Nc1c(Cl)cc([N+](=O)[O-])cc1Cl | inactive |
| CC(C)(c1cc(Cl)c(O)c(Cl)c1)c1cc(Cl)c(O)c(Cl)c1 | inactive |
| CC(C)Oc1cc(-n2nc(C(C)(C)C)oc2=O)c(Cl)cc1Cl | inactive |
| O=Cc1ccco1 | inactive |
| Oc1cc(Cl)ccc1Oc1ccc(Cl)cc1Cl | inactive |
| CCCCCc1cc(O)cc(O)c1 | inactive |
| C=C(C)C(=O)OCC1CO1 (stereo not given) | inactive |
| O=C(CCl)c1ccccc1 | inactive |
| CCCCCCCCOC(=O)c1ccccc1C(=O)OCCCCCCCC | inactive |
| CCCCC(CC)COC(=O)c1ccc(C(=O)OCC(CC)CCCC)c(C(=O)OCC(CC)CCCC)c1 (stereo not given) | inactive |
| Nc1ccncc1 | inactive |
| CC(C)(C)c1ccccc1O | inactive |
| c1nc[nH]n1 | inactive |
| Nn1cnnc1 | inactive |
| Cc1ccccc1[N+](=O)[O-] | inactive |
| O=S(=O)(Oc1ccc(Cl)cc1)c1ccc(Cl)cc1 | inactive |

molecular target: Vitamin D3 receptor (Homo sapiens) (UniProt P11473); experiment: qHTS assay to identify small molecule antagonists of the vitamin D receptor (VDR) signaling pathway (AID 743223; active = well fitted inhibition curve with a large enough effect in the signal ratio in the repeat runs, not every such curve was filed as active; the % refers to the signal ratio); conditions: VDR-UAS-bla HEK293T, beta-lactamase FRET ratio, 16 h; series mostly up to 61 µM
Procedure, shortened: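 Antagonist mode: compound added to VDR-bla cells alongside agonist 1alpha,25-dihydroxyvitamin D3 (3 nM final), incubation 16 h at 37C. Read-out is LiveBLAzer FRET fluorescence, 2 h at room temperature.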

| Compound | outcome |
| --- | --- |
| CCN(N=O)C(N)=O | inactive |
| Cc1c(COC(=O)[C@@H]2[C@H](/C=C(\Cl)C(F)(F)F)C2(C)C)cccc1-c1ccccc1 | inactive |
| CC(C)c1ccc(CO)cc1 | inactive |
| O=[N+]([O-])c1c(Cl)c(Cl)c(Cl)c(Cl)c1Cl | inactive |
| CC(C)C(=O)OCC(C)(C)C(OC(=O)C(C)C)C(C)C (stereo not given) | inactive |
| CCOc1cc(C=O)ccc1O | inactive |
| COc1ccc(C(CN(C)C)C2(O)CCCCC2)cc1 (stereo not given) | inactive |
| CCOP(=S)(OCC)O/N=C(\C#N)c1ccccc1 | inactive |
| COC(=O)c1sccc1S(=O)(=O)NC(=O)Nc1nc(C)nc(OC)n1 | inactive |
| NNC(=S)NN | inactive |
| NCc1cccnc1 | inactive |
| NC(=S)Nc1ccccc1 | inactive |
| O=P(Oc1ccccc1)(Oc1ccccc1)Oc1ccccc1 | inactive |
| Nc1c(Cl)cc([N+](=O)[O-])cc1Cl | inactive |
| CC(C)(c1cc(Cl)c(O)c(Cl)c1)c1cc(Cl)c(O)c(Cl)c1 | inactive |
| CC(C)Oc1cc(-n2nc(C(C)(C)C)oc2=O)c(Cl)cc1Cl | inactive |
| O=Cc1ccco1 | inactive |
| Oc1cc(Cl)ccc1Oc1ccc(Cl)cc1Cl | inactive |
| CCCCCc1cc(O)cc(O)c1 | inactive |
| C=C(C)C(=O)OCC1CO1 (stereo not given) | inactive |
| O=C(CCl)c1ccccc1 | inactive |
| CCCCCCCCOC(=O)c1ccccc1C(=O)OCCCCCCCC | inactive |
| CCCCC(CC)COC(=O)c1ccc(C(=O)OCC(CC)CCCC)c(C(=O)OCC(CC)CCCC)c1 (stereo not given) | inactive |
| Nc1ccncc1 | inactive |
| c1nc[nH]n1 | inactive |
| Nn1cnnc1 | inactive |
| Cc1ccccc1[N+](=O)[O-] | inactive |
| O=S(=O)(Oc1ccc(Cl)cc1)c1ccc(Cl)cc1 | inactive |

test system: not listed separately; experiment: qHTS assay to identify small molecule agonists of the vitamin D receptor (VDR) signaling pathway - cell viability counter screen (AID 743224); conditions: VDR-bla HEK293T viability, CellTiter-Glo luminescence, 16 h; series mostly up to 62.6 µM; also: nearly all actives have a fitted effect of over 50% in size; also: potency is read from the fitted curve at half-maximal effect
Procedure, shortened: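 VDR-bla cells were preincubated 4 h at 37C/5% CO2, then exposed to compounds for 16 h. After the 2 h room-temperature bla FRET read, CellTiter-Glo was added to the same wells and luminescence read after 30 min.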

| Compound | Potency |
| --- | --- |
| CN(C)c1ccc(C(=O)c2ccc(N(C)C)cc2)cc1 | inactive |
| CCN(N=O)C(N)=O | inactive |
| Cc1c(COC(=O)[C@@H]2[C@H](/C=C(\Cl)C(F)(F)F)C2(C)C)cccc1-c1ccccc1 | inactive |
| CC(C)c1ccc(CO)cc1 | inactive |
| O=[N+]([O-])c1c(Cl)c(Cl)c(Cl)c(Cl)c1Cl | inactive |
| CC(C)C(=O)OCC(C)(C)C(OC(=O)C(C)C)C(C)C (stereo not given) | inactive |
| C#CCOS(=O)OC1CCCCC1Oc1ccc(C(C)(C)C)cc1 (stereo not given) | 6.92 µM (active) |
| CCOc1cc(C=O)ccc1O | inactive |
| COc1ccc(C(CN(C)C)C2(O)CCCCC2)cc1 (stereo not given) | inactive |
| CCOP(=S)(OCC)O/N=C(\C#N)c1ccccc1 | inactive |
| COC(=O)c1sccc1S(=O)(=O)NC(=O)Nc1nc(C)nc(OC)n1 | inactive |
| NNC(=S)NN | inactive |
| CCOc1cc(Oc2ccc(C(F)(F)F)cc2Cl)ccc1[N+](=O)[O-] | inactive |
| NCc1cccnc1 | inactive |
| NC(=S)Nc1ccccc1 | inactive |
| O=P(Oc1ccccc1)(Oc1ccccc1)Oc1ccccc1 | inactive |
| Nc1c(Cl)cc([N+](=O)[O-])cc1Cl | inactive |
| CC(C)(c1cc(Cl)c(O)c(Cl)c1)c1cc(Cl)c(O)c(Cl)c1 | inactive |
| CC(C)Oc1cc(-n2nc(C(C)(C)C)oc2=O)c(Cl)cc1Cl | 12.3 µM (active) |

| Compound | Potency |
| --- | --- |
| CCCCCCOC(=O)c1ccccc1C(=O)OCCCCCC | inactive |
| O=Cc1ccco1 | inactive |
| N[C@@H](Cc1ccc(N(CCCl)CCCl)cc1)C(=O)O | inactive |
| Oc1cc(Cl)ccc1Oc1ccc(Cl)cc1Cl | 20 µM (active) |
| Nc1ccc(Cl)cc1N | inactive and 43.6 µM (active) |
| CCCCCc1cc(O)cc(O)c1 | inactive |
| ClC1C(Cl)C(Cl)C(Cl)C(Cl)C1Cl (stereo not given) | inactive |
| C=C(C)C(=O)OCC1CO1 (stereo not given) | inactive |
| O=C(CCl)c1ccccc1 | inactive |
| CCC(=O)O[C@H]1CC[C@H]2[C@@H]3CCC4=CC(=O)CC[C@]4(C)[C@H]3CC[C@]12C | 12.3 µM (active) and inactive |
| CCCCCCCCOC(=O)c1ccccc1C(=O)OCCCCCCCC | inactive |
| CCCCC(CC)COC(=O)c1ccc(C(=O)OCC(CC)CCCC)c(C(=O)OCC(CC)CCCC)c1 (stereo not given) | inactive |
| Nc1ccncc1 | inactive |
| CC(C)(C)c1ccccc1O | inactive |
| c1nc[nH]n1 | inactive |
| Nn1cnnc1 | inactive |
| Cc1ccccc1[N+](=O)[O-] | inactive |
| O=S(=O)(Oc1ccc(Cl)cc1)c1ccc(Cl)cc1 | inactive |
